In PubChem BioAssay AID485353 (National Center for Advancing Translational Sciences (NCATS), 2010):
The campaign covered roughly 330,000 compounds. About 610 (0.18%) were called active. A call without a number means that no potency is given here. Another 2% or so got no clear call; they are omitted. Calls come from the whole dose curve. The sample as a whole holds a higher share of actives than the screen did.

assay: qHTS of Yeast-based Assay for SARS-CoV PLP; note: nearly all actives have a fitted effect of over 55% in size; details: S. cerevisiae expressing SARS-CoV PLpro; Potency: growth rescue; series mostly up to 32.9 µM
Potency is the fitted concentration of half-maximal effect.

| Compound | Potency |
| --- | --- |
| Nc1nonc1-n1nnc(C(=O)N/N=C/c2cc(Br)ccc2O)c1CSC1=NCCS1 | 4.47 µM (active) |
| COc1cc(N2CCCC2)c(OC)cc1/C=C(/C#N)c1cccc(Br)c1 | inactive |
| O=C(OCC1O[C@@H](OC(=O)c2cc(O)c(O)c(O)c2)[C@@H](OC(=O)c2cc(O)c(O)c(O)c2)[C@@H](OC(=O)c2cc(O)c(O)c(O)c2)[C@@H]1OC(=O)c1cc(O)c(O)c(O)c1)c1cc(O)c(O)c(O)c1 (some centres undefined) | 5.62 µM (active) |
| O=c1[nH]c2ccc(S(=O)(=O)N3CCCC3)cc2[nH]1 | inactive |
| O=C(OCc1cn(-c2ccc(Cl)c(Cl)c2)nn1)c1ccccc1Cl | inactive |
| Cc1ccc(S(=O)(=O)n2cccc2CO)cc1 | inactive |
| Cc1c2cnn(-c3ccccc3)c(=O)c2c(C)n1CCCC(=O)N1CCN(C)CC1 | inactive |
| CCCCN(CC(=O)Nc1cccc(S(=O)(=O)N2CCCC2)c1)Cc1nc2ccccc2c(=O)[nH]1 | inactive |
| CCCCn1c(N)c(N(CC(C)C)C(=O)c2cnc(C)cn2)c(=O)[nH]c1=O | inactive |
| COc1ccc(NC(=O)C2CCC(CNS(=O)(=O)c3csc(C(N)=O)c3)CC2)cc1OC (centres undefined) | inactive |
| Cc1ccccc1OCc1nnc(SCC(=O)N2c3ccccc3Sc3ccc(Cl)cc32)o1 | inactive |
| Cc1cc(OCCOc2cccc3cccnc23)c(C)cc1Cl | inactive |
| COc1ccc(NC(=O)CN(C)C(=O)c2ccc(NC3CC3)c([N+](=O)[O-])c2)cc1 | inactive |
| O=C(CSC(=S)N1CCOCC1)c1ccccc1 | inactive |
| CCOC(=O)c1sc(/N=C/C2=C(O)CC(C)(C)CC2=O)c(C(=O)OCC)c1C | inactive |
| CCc1cccc2c3c([nH]c12)C(CC)(CC(=O)O)OCC3 (centres undefined) | 20 µM (active) |
| CN1CCN(C2=NCCO2)CC1 | inactive |
| O=C(CN1C(=O)NC2(CCCCCCC2)C1=O)NCc1ccc(F)cc1 | inactive |
| Cc1cc2ccccc2n2c(SCC(=O)N3CCN(C(=O)c4ccco4)CC3)nnc12 | inactive |
| Cc1nc2ccccc2n1C(=O)N1CCOCC1 | inactive |
| COC(=O)[C@]1(C)CCC[C@@]2(C)C3CC[C@]4(OC(C)=O)C[C@@]3(CCC21)CC4=NO (some centres undefined) | inactive |
| CCc1cccc2c(C#N)cn(CC(=O)N3CCOCC3)c12 | inactive |
| COc1ccc(CNC(=O)C(=O)NCC2OCCN2C(=O)c2ccc(OC)cc2)cc1 (centres undefined) | inactive |
| Cc1cc2ccccn2c1C(=O)c1cccc(S(=O)(=O)N2CCOCC2)c1 | inactive |
| COC(=O)C[n+]1cccc2ccccc21 | inactive |

| Compound | Potency |
| --- | --- |
| Cc1cc2c(cc1S(=O)(=O)CCC(=O)NCc1ccccc1)OCC(=O)N2 | inactive |
| COc1ccc(Cl)cc1NC(=O)CCS(=O)(=O)c1cc2c(cc1C)NC(=O)CO2 | inactive |
| COc1cccc(NC(=S)NC(=O)c2c(Cl)c(C)nn2C)c1 | inactive |
| Cc1ccc2occ(/C=N/NC(=O)c3ccccc3C)c(=O)c2c1 | inactive |
| CCN1C(=O)[C@@H]2[C@@H](c3ccc(-c4ccccc4)cc3)N3CCCC[C@@]3(C(=O)OC)[C@@H]2C1=O | inactive |
| CC(C#N)OC(=O)c1cccnc1SCC(=O)Nc1ccc2c(c1)OCO2 (centres undefined) | inactive |
| CN(Cc1ccc2nsnc2c1)Cc1nc(Cc2cccc(F)c2)no1 | inactive |
| COc1ccc(C(C(=O)NC(C)(C)C)N(Cc2ccc(F)cc2)C(=O)CCC(=O)Nc2cc(C)on2)cc1 (centres undefined) | inactive |
| CC(C)/C=N/NC(=O)c1cc(Br)ccc1O | 10 µM (active) |
| CCCN(CC1CC1)C(=S)NC(=O)c1ccccc1Br | inactive |
| CC(C)CC(=O)c1c[nH]c(C(=O)NCc2ccccc2)c1 | inactive |
| O=C(CC1CCCCC1)NCc1ccco1 | inactive |
| N#Cc1ccc(-c2nc3cc(C#N)c(C#N)cc3nc2-c2ccccc2)cc1C#N | inactive |
| O=C(CSc1cccc2cccnc12)N/N=C/c1cccnc1 | inactive |
| O=C(NC1CCN(C(=S)NCc2ccco2)CC1)c1ccc(F)cc1 | inactive |
| CC(C)N1CCC(=NNc2ccc([N+](=O)[O-])cc2S(=O)(=O)N2CCOCC2)CC1 | inactive |
| CC(C)CNC(=O)C1CCCN(S(=O)(=O)c2ccc(-n3cnnn3)cc2)C1 (centres undefined) | inactive |
| CC(=O)c1ccc(NC(=O)C2CC(=O)Nc3nc4ccccc4n32)cc1 (centres undefined) | inactive |
| Cc1cccc(C)c1NC1=NC(=S)N(c2ccc(N(C)C)cc2)C1(C)C | inactive |
| COc1ccc(C)cc1NC(=O)CSc1ccc(Cl)cc1 | inactive |
| Cc1cc(C(=O)N/N=C/c2cc([N+](=O)[O-])cc(C)c2O)n[nH]1 | 4.47 µM (active) |
| CCOC(=O)CN1C(=O)N[C@@H](c2ccc(Br)cc2)C(C(C)=O)=C1C | inactive |
| Cc1cc(C)c2nc3nc(C)cc(C)c3c(N)c2c1 | inactive |
| O=C(Nc1ccc(S(=O)(=O)N2CCCCC2)cc1)C1CC(=O)N(c2ccc(F)cc2)C1 (centres undefined) | inactive |
